Compound activity (PubChem BioAssay)
Most compounds without a hit are left out; they make up all but 2.8% or so of the library.
Shn3 inh set2: reduction of Shn3 3'UTR firefly luciferase signal, primary screen, Schnurri-3 inhibitor project, cell-based, Clone20 osteoblasts, set 2 | Clone20 osteoblast Shn3 3'UTR firefly luciferase, 24 h | inhibition, % at 12.5 µM | actives 0.52% (n = 360,000) | AID 588674, 2011;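 active = mean inhibition of at least 75% with every replicate also reaching 75%; inconclusive = mean inhibition at least 75% but some replicate below; inactive = mean inhibition below 75%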;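 note: 0% = median of neutral control wells and 100% = pilot-screen positive control compound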
EBV LMP1 NFkB: EBV LMP1-driven NF-kappaB luciferase reporter inhibitors, primary screen, cell-based, luminescence, single point; LMP1-induced NF-kappaB luciferase reporter cells; inhibition, % at 12.5 µM; actives 0.69% (n = 350,000); AID 504558, 2011; in the data active = inhibition above about 41%; inconclusive = no clear call, values can overlap the other calls;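 note: 0% = neutral control wells and 100% = reference inhibitor control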
NSD2 HMT inh: NSD2 histone methyltransferase inhibitors, primary screen, biochemical, AlphaScreen, single concentration, set 2; Histone-lysine N-methyltransferase NSD2 (Homo sapiens), O96028; inhibition, % at 12.5 µM; NSD2 peptide methylation, 120 min; AID 743445, 2014; actives 0.54% (n = 310,000); in the data active = inhibition above about 50%
Target sequence (O96028 whole entry, looked up): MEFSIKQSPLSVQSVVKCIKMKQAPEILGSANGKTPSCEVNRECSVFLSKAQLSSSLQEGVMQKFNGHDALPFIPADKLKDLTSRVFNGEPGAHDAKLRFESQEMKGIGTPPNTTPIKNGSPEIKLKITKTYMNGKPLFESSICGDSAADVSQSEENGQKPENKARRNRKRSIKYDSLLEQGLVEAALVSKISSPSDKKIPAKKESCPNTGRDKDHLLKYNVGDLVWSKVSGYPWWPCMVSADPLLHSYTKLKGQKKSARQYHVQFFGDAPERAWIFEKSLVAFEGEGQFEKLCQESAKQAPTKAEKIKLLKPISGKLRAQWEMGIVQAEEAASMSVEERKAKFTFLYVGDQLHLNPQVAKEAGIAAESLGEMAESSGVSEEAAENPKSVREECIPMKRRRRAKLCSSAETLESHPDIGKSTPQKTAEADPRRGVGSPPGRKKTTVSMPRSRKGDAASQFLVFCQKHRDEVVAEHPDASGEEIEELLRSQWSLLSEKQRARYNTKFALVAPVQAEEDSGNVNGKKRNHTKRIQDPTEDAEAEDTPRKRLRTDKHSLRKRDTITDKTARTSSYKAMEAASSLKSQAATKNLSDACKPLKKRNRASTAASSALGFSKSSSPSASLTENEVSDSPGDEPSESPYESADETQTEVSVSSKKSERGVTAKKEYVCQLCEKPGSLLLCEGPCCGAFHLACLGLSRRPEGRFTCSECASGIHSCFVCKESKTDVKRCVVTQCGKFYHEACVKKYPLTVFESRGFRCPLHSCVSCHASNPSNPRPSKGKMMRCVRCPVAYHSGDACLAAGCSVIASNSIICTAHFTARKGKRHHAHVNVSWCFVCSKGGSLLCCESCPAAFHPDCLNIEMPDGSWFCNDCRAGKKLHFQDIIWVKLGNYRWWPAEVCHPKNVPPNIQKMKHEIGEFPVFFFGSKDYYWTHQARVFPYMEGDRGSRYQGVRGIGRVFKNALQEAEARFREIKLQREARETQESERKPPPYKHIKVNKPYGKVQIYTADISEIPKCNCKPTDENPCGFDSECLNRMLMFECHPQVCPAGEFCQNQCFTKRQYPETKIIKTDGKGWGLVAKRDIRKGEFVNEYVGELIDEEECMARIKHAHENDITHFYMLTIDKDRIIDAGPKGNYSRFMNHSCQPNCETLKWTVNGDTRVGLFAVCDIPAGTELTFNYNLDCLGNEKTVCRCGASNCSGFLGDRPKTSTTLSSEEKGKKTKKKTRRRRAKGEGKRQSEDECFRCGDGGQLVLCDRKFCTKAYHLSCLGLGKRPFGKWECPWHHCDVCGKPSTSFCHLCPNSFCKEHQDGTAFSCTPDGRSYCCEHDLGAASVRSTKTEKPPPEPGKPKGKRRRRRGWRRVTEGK
N-glyco inh: increase of ERlucT glycosylation luciferase signal, primary screen, N-linked glycosylation inhibitor project, D54 ERlucT cells, luminescence, set 2; D54 ERlucT glycosylation luciferase reporter, 24 h; percent of 100 nM tunicamycin response; reporter increase, % at 12.5 µM; actives 0.23% (n = 360,000);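 active = mean luciferase reporter signal, scaled so untreated is 0 and the glycosylation-blocking control 100, at or above a set limit in every replicate; inconclusive = mean reaches the limit but not every replicate does; inactive = mean below the limit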;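 note: luciferase carries N-glycosylation sites so blocking glycosylation raises the light; 0% = median of neutral control wells and 100% = median of 100 nM tunicamycin wells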
PAX8 reporter: inhibitors of PAX8-driven TPO luciferase reporter, primary screen, RMG-I cells, single concentration. SteadyGlo, 24 h. inhibition, % at 12.6 µM. actives 1.2% (n = 360,000). AID 652154, 2013;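 active = mean replicate inhibition at least 60% with every replicate also reaching 60%; inconclusive = only one of the two criteria is met; inactive = mean below 60% and not all replicates reaching 60%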;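 note: luciferase light reporting Pax8 driven TPO promoter activity; plate controls were median of neutral control wells for no effect and mitoxantrone controls for full effect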
Env fusion inh: inhibitors of HIV-1 Env-driven cell-cell fusion, primary screen, HeLa-JRFL effector, CEM21 target cells, luciferase. inhibition, % at 12.3 µM. actives 1.1% (n = 360,000);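 active = mean replicate inhibition score of at least 50 and every replicate individually at or above 50; inconclusive = only one of the two criteria met; inactive = mean below 50 and not all replicates reaching 50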;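 note: 0% = plate neutral controls and 100% = maraviroc near 300 nM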
The depositor's hits bear a star; i = inactive; ? = inconclusive; · = no result given; [ ] = remark or other dose.

SMILES	Shn3 inh set2	EBV LMP1 NFkB	NSD2 HMT inh	N-glyco inh	PAX8 reporter	Env fusion inh
COc1cccc(-c2c(-c3cc(OC)cc(OC)c3)n(C)c3ccc(-c4cnc(OC)nc4)cc23)c1	15.8	-29.1	·	-1.0	41.8	21.4
Cc1ccc(NC(=S)N2CCC(NC(=O)c3ccc(C)cc3)CC2)cc1	21.4	3.7	·	0.1	8.4	10.1
CCn1c2ccccc2c2cc(/C=C(/C#N)C(N)=S)ccc21	-10.0	85.3*	-4.3	-12.5	10.0	56.6*
O=C(C[C@H]1C[C@H]2c3cc(NC(=O)Nc4ccc(C(F)(F)F)cc4)ccc3O[C@H]2[C@H](CO)O1)NCCc1ccccc1	·	·	·	·	-28.8	15.4[16.7 µM]
NCCCn1c(C(=O)c2cc(Cl)c(N)c(Cl)c2)c2ccc(C(F)(F)F)cc2[n+]1[O-]	-22.4	-5.7	·	-8.1	21.5	24.9
O=C(CN1C(=O)c2ccccc2S1(=O)=O)NCc1ccccc1Cl	3.9	-0.4	·	-0.2	-4.3	10.4
c1ccc(N=Nc2ccc3cccccc2-3)cc1	-59.0	-86.5	40.6	25.8*	-93.7	-56.2
Cc1ccc(S(=O)(=O)Nc2ccc3c(c2)CC(=O)N([C@H](C)CO)C[C@@H](C)[C@H](CN(C)S(=O)(=O)c2ccc(F)cc2)O3)cc1	·	·	·	·	-18.1	26.5[16.7 µM]
COc1cc2c(c(OC)c1OC)-c1ccc(NC(=O)c3ccccc3)c(=O)cc1[C@@H](NC(C)=O)CC2	-1.7	-1.0	-2.8	2.6	59.9	-35.8
Cc1nc(Nc2ccc(O)cc2)c2c3c(sc2n1)CCCC3	7.3	-0.4	34.4	0.2	16.9	11.7
NC(=O)[C@H]1CC2(CC(c3cccc(NC(=O)COc4ccc(Cl)cc4)c3)=NO2)CN1C(=O)C(c1ccccc1)c1ccccc1 (stereo not given in full)	-1.5	11.1	·	?	88.8*	-93.1
CCOC(=O)c1ccc(N2C(=O)C=CC2=O)cc1	88.2*	67.4*	·	-0.5	·	·
COc1ccc(S(=O)(=O)Nc2ccc3c(c2)C(=O)N([C@H](C)CO)C[C@@H](C)[C@H](CN(C)C(=O)Nc2ccc(C(F)(F)F)cc2)OCCCC[C@H](C)O3)cc1	·	·	·	·	76.9*	35.0[16.7 µM]
O=C(C[C@H]1C[C@@H]2c3cc(NC(=O)C4CCC4)ccc3O[C@@H]2[C@@H](CO)O1)NCc1ccc2c(c1)OCO2	·	·	·	·	5.6	85.8*[16.7 µM]
CC[N+](CC)(CC)CCOc1ccc(/C=C/c2ccccc2)cc1	12.2	4.1	·	-7.0	95.5*	21.9
CSC(=S)NN=C(C)c1cccc(C)n1	92.7*	5.1	0.5	-7.6	76.5*	?
O=C(NNS(=O)(=O)c1ccc(F)cc1F)C1Cc2c(ccc3ccccc23)O1 (stereo not given)	49.9	8.8	1.5	1.1	28.3	96.9*
COc1cc(OC)cc(-c2cc3nc(C)c(CCC(=O)NC(C)CCc4ccco4)c(C)n3n2)c1 (stereo not given)	29.7	9.7	-0.9	-1.0	-5.2	12.9
O=[N+]([O-])c1ccc(N=Nc2c(Cl)cc(O)cc2Cl)cc1	72.2	35.0	·	-10.5	97.7*	85.1*
COc1ccccc1-c1nnc(SCC(=O)NCc2c(C)c(Cl)cc(C(C)C)c2O)o1	10.5	-3.1	-2.5	-2.2	·	85.6*
CN1C(=O)c2cc(NC(=O)Nc3cccc(Cl)c3)ccc2OC[C@H]2O[C@@H](CC(=O)NCCc3ccncc3)CC[C@@H]21	·	·	·	·	-3.0	·
CCC(CO)Oc1cc(NCc2ccccc2)c2ncn(C(C)C)c2c1 (stereo not given)	11.2	10.0	·	7.2	-1.6	0.5
Cn1c(=O)[nH]c(=O)c2c1nc(N/N=C/c1cccnc1)n2Cc1ccc(Cl)cc1	-0.1	·	0.0	53.2*	-7.9	15.0
C/C=C/c1ccc(C2[C@@H]3CN(S(=O)(=O)c4cn(C)cn4)C[C@H]2N3)cc1 (stereo not given in full)	·	·	·	·	11.4	·
C[C@H]1CCCCO[C@H](CN(C)Cc2ccncc2)[C@@H](C)CN([C@@H](C)CO)C(=O)c2cc(NS(=O)(=O)c3cn(C)cn3)ccc2O1	·	·	·	·	-24.5	10.4[16.7 µM]
SMILES	Shn3 inh set2	EBV LMP1 NFkB	NSD2 HMT inh	N-glyco inh	PAX8 reporter	Env fusion inh
CO[C@H]1CN(C)C(=O)c2cc(NC(=O)C3CCC3)ccc2OC[C@@H](C)N(C(=O)CN(C)C)C[C@H]1C	·	·	·	·	3.5	·
O=C1/C(=C/c2cccs2)CCC/C1=C\c1cccs1	-22.3	-33.3	7.2	-8.3	-192.3	-75.9
CC(CCc1ccccc1)NC(=O)COC(=O)c1ccc(S(C)(=O)=O)c([N+](=O)[O-])c1 (stereo not given)	96.7*	-0.8	6.4	-1.1	-11.7	19.5
CCOC(=O)[C@]12CCCC=C1N(CCC1=CCCCC1)C(=O)[C@H](CC(=O)NCCC(C)C)C2	·	·	·	·	17.9	38.1
COC(=O)CN(C(=S)Nc1ccc(F)cc1)C1CC(=O)N(c2ccc(OC)cc2)C1=O (stereo not given)	20.5	2.3	-1.5	1.5	·	71.2*
Cc1noc(C)c1S(=O)(=O)Nc1ccc2c(c1)C(=O)N([C@@H](C)CO)C[C@@H](C)[C@H](CN(C)S(=O)(=O)c1cn(C)cn1)OCCCC[C@H](C)O2	·	·	·	·	3.2	8.9[16.7 µM]
CCOC(=O)N(C)C[C@@H]1OCc2cn(nn2)CCCC(=O)N([C@H](C)CO)C[C@H]1C	·	·	·	·	2.0	57.2*
Cc1cccc(C(=O)N(Cc2ccco2)c2c(N)n(Cc3ccccc3)c(=O)[nH]c2=O)c1	19.7	68.5*	6.0	-0.6	12.6	·
C[C@@H]1CCCCO[C@@H](CN(C)Cc2ccc(C(F)(F)F)cc2)[C@@H](C)CN([C@@H](C)CO)C(=O)c2cc(NC(=O)NC3CCCCC3)ccc2O1	·	·	·	·	48.8	8.8[16.7 µM]
COc1cccc(/C=N/NC(=O)c2cc3c(OC)ccc(OC)c3[nH]2)c1O	93.9*	14.6	-4.0	0.1	34.0	-4.6
CCN(CC)c1ccc(/C=N/NC(=O)c2ccc3nc[nH]c3c2)c(O)c1	92.1*	52.7*	1.6	-8.1	·	·
O=C(O)CN1C(=O)C=CC1=O	-6.9	-2.5	-0.5	2.0	-6.4	i
Cc1nn(C2CCS(=O)(=O)C2)c(Cl)c1/C=C/C(=O)OCC(=O)c1cc(C)n(-c2ccc(F)cc2)c1C (stereo not given)	66.4	26.6	-0.9	-10.2	34.1	55.0*
O=C(C[C@H]1C=C[C@@H](NC(=O)C2CC2)[C@@H](CO)O1)NC1CCC1	·	·	·	·	-6.8	9.5[16.7 µM]
CC(=O)N1CCc2c(sc(NC(=O)c3ccc([N+](=O)[O-])o3)c2C#N)C1	12.7	-16.3	·	-22.1	96.3*	i
CO[C@@H]1CC[C@H]2CCN(C)C(=O)C[C@@H](c3ccccc3)CN(C)C(=O)c3cc(C#N)ccc3OC[C@H]1O2	·	·	·	·	-0.8	12.6[16.7 µM]
